TRHR ag: activates the human TRH receptor | TRHR cells, calcium flux fluo-8, FDSS agonist mode | actives 0.18% (n = 360,000) | activation, % at 2 µM | P34981; further: 0% is about no effect
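TRHR-expressing cells, plated overnight in medium with 10% serum, were loaded with fluo-8 calcium dye at room temperature. After a 10 s baseline, library compound was pin-added and calcium release was recorded kinetically (ex 480/em 530) as agonist response.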
D1 agonist: agonists of human D1 dopamine receptor | P21728 | HEK293 T-REx D1 cells, calcium flux, agonist mode | activation, % at 2 µM | actives 1% (n = 360,000) | AID 504660; further: 0% is about no effect
Target sequence (P21728 whole entry, looked up): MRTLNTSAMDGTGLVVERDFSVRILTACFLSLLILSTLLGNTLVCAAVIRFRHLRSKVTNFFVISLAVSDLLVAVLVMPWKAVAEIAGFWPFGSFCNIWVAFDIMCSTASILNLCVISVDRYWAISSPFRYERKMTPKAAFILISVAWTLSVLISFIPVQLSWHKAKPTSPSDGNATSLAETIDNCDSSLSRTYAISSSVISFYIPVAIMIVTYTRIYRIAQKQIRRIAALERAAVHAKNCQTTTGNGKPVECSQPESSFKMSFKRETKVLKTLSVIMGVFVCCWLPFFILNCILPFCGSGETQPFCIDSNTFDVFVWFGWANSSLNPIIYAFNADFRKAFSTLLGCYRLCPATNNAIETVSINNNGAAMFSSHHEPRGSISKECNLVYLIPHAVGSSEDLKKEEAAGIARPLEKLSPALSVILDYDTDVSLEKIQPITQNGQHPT
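Agonism was scored from calcium flux recorded over 180 s (1 read/s) after pintool compound addition, following a 10-cycle baseline. Cells were inducible force-coupled HEK293 TREx D1, plated overnight at 30 C and loaded with no-wash calcium dye.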
D1 antagonist: blocks dopamine activation of the human D1 receptor. P21728. HEK293 TREx D1 cells, calcium flux, dopamine EC80; active compounds read low. activity change, negative = inhibition, % at 10 µM. actives 3.2% (n = 360,000); in the data active means activity change below about -30%; further: on the % scale 0 is the no-effect control and ±100 the full control effect
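Kinetic fluorescence of a calcium dye serves as the read-out. D1-expressing Hek293 Trex cells, induced overnight at 30 C, are exposed to compound for 180 s before an EC80 dopamine addition, then read 180 s further.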
TRHR enhancer: allosteric enhancers of human TRH receptor; TRHR cells, fluo-8 calcium fluorescence, EC20 TRH enhancement; actives 0.66% (n = 360,000); enhancement, % at 2 µM; in the data active means enhancement above about 30%; further: 0% is about no effect
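Enhancer read-out: after compound pinning and an initial kinetic agonist-mode read, an EC20 of TRH (10 nM final) was injected and fluo-8 calcium signal (Ex 480/Em 530) followed at 1 s/cycle for 100 cycles in TRHR-expressing cells.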
D1 PAM: potentiators of human D1 dopamine receptor; AID 504651; P21728; actives 0.036% (n = 360,000); HEK293 TREx D1 cells, calcium flux, dopamine EC20 potentiation; potentiation, % at 10 µM; in the data active means potentiation above about 30%; further: 0% is about no effect
* = called active by the depositor. Rows were chosen to be rich in hits. Some 4.7% of all compounds tested hit in one or more screens of this group. Unless noted, no stated cut-off is given here; in the data, active means activation above about 30%; inactive means the rest.

SMILES	TRHR ag	D1 agonist	D1 antagonist	TRHR enhancer	D1 PAM
C=CCn1c(SCC(=O)c2c(N)n(CCC)c(=O)n(C)c2=O)nnc1-c1ccncc1	0	2	-32*	2	-8
COc1ccccc1C(CC(=O)c1ccccc1)CC(=O)c1ccccc1	2	30*	-30	-8	-2
COc1ccccc1C(=O)NCCC(=O)NCC(c1ccccc1OC)N1CCCC1 (stereo not drawn)	0	2	3	-3	-1
C#CCOCCOCCOCCNc1nc(N2CCN(C(=O)CCCCCCCCCCNC(=O)[C@H]([C@@H](C)CC)n3cc(CCCCCN)nn3)CC2)nc(N2CCN(C(=O)CCCCCCCCCCNC(=O)[C@@H]([C@H](C)O)n3cc(C)nn3)CC2)n1	0	156*	3	3	55*
CC1=C(C(=O)NCc2ccc(Cl)cc2)C2(CCCCC2)OC1=O	-1	-4	12	-4	-2
S=C(Nc1ccc(N2CCOCC2)cc1)Nc1ccc2nc(-c3ccco3)c(-c3ccco3)nc2c1	23	57*	-8	-3	-4
COc1cccc(CNC(=O)C2CCCCN2S(=O)(=O)c2ccc(F)cc2)c1 (stereo not drawn)	-1	0	5	-2	-6
CCCOc1ccc(C2c3c(-c4ccccc4O)n[nH]c3C(=O)N2CCCOCC)cc1OCC (stereo not drawn)	-2	0	17	5	11
Cc1cc(C(=O)N2CCN(S(=O)(=O)c3ccc(F)c(Cl)c3)CC2)c(C)o1	-1	-1	-4	9	-4
Cc1nc2c(-c3ccccc3)c(C)nn2c(C)c1CCC(=O)N1CCN(c2ccc(F)cc2)CC1	0	0	-5	9	2
OCCC1CN(Cc2cccn2-c2nccs2)CCN1C1CCCCC1 (stereo not drawn)	0	1	0	-1	-1
O=C(COc1cccnc1[N+](=O)[O-])N1CCN(S(=O)(=O)c2ccccc2)CC1	0	0	1	0	-2
CCn1c(NCc2ccco2)nc2ccccc21	0	-1	22	-1	-7
CSc1ccc(S(=O)(=O)Nc2ccc3c(c2)OCCO3)cc1	0	13	-30*	-4	-3
CCCCCCc1cc2cc(S(=O)(=O)c3ccc(C)cc3)c(=O)oc2cc1O	29	27	-8	47*	-7
CC(=O)c1ccc(S(=O)(=O)NCc2cccnc2)cc1	0	2	-25	5	4
O=C(Cc1ccccc1)Nc1sc2c(c1C(=O)Nc1cccc(Cl)c1)CCCC2	2	7	22	4	-4
Cn1c(=O)n(CC#N)c2ccccc21	0	3	5	1	-3
CCOC(=O)Cc1cc(=O)[nH]c(/N=C(\N)Nc2ccc(C)c(C)c2)n1	0	4	-44*	1	-7
Cc1ccc(/C=N/NC(=O)Cn2nnc(N)n2)cc1	0	1	-74*	-22	-8
O=C(Nc1ccc(Oc2cccc(C(F)(F)F)c2)nc1)c1cccs1	-1	32*	-45*	5	-2
Cc1ccc(OCCn2cc(C=O)c3ccccc32)cc1	0	7	-34*	0	-4
CCOC(=O)c1c(NC(=O)CN2CCN(C(=O)c3ccco3)CC2)sc(C)c1C	0	126*	-32*	-2	-5
Cc1ccccc1C(=O)n1nc(-c2ccco2)nc1NCc1cccs1	0	1	6	-5	2
COc1ccc(C(=O)NNC(=S)NC(=O)/C=C/c2cccs2)cc1	-1	3	-35*	0	5
SMILES	TRHR ag	D1 agonist	D1 antagonist	TRHR enhancer	D1 PAM
CC1Cc2cc(S(=O)(=O)CCC(=O)Nc3ccccc3F)ccc2N1C(=O)C1CC1 (stereo not drawn)	1	2	-11	3	1
COC(=O)CC(NS(=O)(=O)c1cccs1)c1ccccc1Cl (stereo not drawn)	-1	7	-10	-4	-8
COc1ccc(-c2nc(C(=O)O)cs2)cc1OC	0	8	-36*	0	-7
COc1ccc(Br)cc1CN1CCCC(C(=O)N2CCCCCC2)C1 (stereo not drawn)	0	5	-34*	-3	-6
COc1ccc(OC)c(NC(=O)CNC(=O)Cn2c(C)cc3ccccc3c2=O)c1	-1	1	-1	12	-3
CC(=O)Nc1sc2c(c1-c1nc3ccccc3s1)CCN(C(C)C)C2	130*	74*	-13	-4	9
CSCCC(NC(=O)COc1ccccc1)C(=O)N1CCCCC1 (stereo not drawn)	0	0	3	0	-3

Screening results (PubChem BioAssay)
